Active and inactive are the calls of the source.

Drawing on PubChem BioAssay, this text covers composite z-score and composite Z-score for 16 compounds.

The target in one experiment is Albumin (Bos taurus) (UniProt P02769). The experiment is described as follows: bovine serum albumin binders on microarray, profiling panel, artefact control for SMM control protein annotation, biochemical, small-molecule microarray, Alexa647 label, 635/667 nm fluorescence (AID 1118).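 Also: score merges 667 nm emission intensity and signal-to-noise per printed compound spot.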 Conditions: BSA-A647 binding, fluorescence 635 nm, higher = more signal.
Albumin (Bos taurus), sequence (P02769 whole entry, looked up): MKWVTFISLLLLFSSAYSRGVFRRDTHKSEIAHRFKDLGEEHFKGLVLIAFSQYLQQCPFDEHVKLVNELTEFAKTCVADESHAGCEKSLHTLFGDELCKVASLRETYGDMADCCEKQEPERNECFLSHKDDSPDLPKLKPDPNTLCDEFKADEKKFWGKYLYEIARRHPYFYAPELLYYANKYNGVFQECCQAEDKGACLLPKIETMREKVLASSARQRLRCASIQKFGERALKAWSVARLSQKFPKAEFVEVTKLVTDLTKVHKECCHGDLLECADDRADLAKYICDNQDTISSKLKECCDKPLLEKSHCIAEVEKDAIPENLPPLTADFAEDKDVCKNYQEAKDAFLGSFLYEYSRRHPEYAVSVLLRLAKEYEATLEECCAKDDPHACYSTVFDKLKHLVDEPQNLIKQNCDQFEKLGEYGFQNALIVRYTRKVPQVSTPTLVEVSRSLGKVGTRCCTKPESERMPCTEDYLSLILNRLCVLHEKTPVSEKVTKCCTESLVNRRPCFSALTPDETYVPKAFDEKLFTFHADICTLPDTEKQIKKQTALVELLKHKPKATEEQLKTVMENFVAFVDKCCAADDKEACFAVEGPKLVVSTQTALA
The nature of experiment [1]: small-molecule microarray binders of probe aXIP, primary screen, biochemical, NeuroSMM set, 635/667 nm fluorescence (AID 1119).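 Also: probe is the protein aXip251-270 applied at 1 µg/mL to compound-printed slides; binding of probe to printed compounds measured as 667 nm fluorescence plus signal to noise.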 Conditions: higher = more signal, called active from +8 up or from −8 down.
Experiment [2] can be described thus: small-molecule binders of probe aNOTCH3, primary screen, biochemical, small-molecule microarray, 635/667 nm fluorescence (AID 1120).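 Also: probe is a biotin-tagged antibody raised against NOTCH3 rather than NOTCH3 protein; score merges spot fluorescence near 667 nm with spot signal to noise.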 Conditions: higher = more signal.
Experiment [3] is described as follows: small-molecule binders of probe aNOTCH2, primary screen, biochemical, small-molecule microarray, 635/667 nm fluorescence (AID 1121).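 Also: score merges feature fluorescence read at 667 nm with its signal to noise.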 The conditions noted are these: higher = more signal.
Experiment [4] addresses Carbonic anhydrase 2 (Homo sapiens) (UniProt P00918). The experiment is described as follows: CAII small-molecule binders, profiling panel, biochemical, small-molecule microarray, Alexa647-labelled CAII (AID 1122). Conditions: CAII-A647 binding fluorescence, higher = more signal.
Experiment [5] in a line: COS7 lysate on small-molecule microarray, probe aHis, 635 nm (AID 1123).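 Also: z-score combines 667nm fluorescence intensity with signal-to-noise per printed compound spot.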 Conditions: COS7 cell lysate, fluorescence, higher = more signal.
Experiment [6] is described as follows: compound binding in COS7 lysate, probe aLAP1, primary screen, cell lysate, small-molecule microarray (AID 1124).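 Also: lysate comes from COS7 cells expressing LAP1 and is applied at 0.3 µg/mL; score merges spot fluorescence near 667 nm with signal-to-noise over triplicate slides.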 Conditions: probe aLAP1, fluorescence, higher = more signal.
A further experiment relates to Sam68 (KHDRBS1). The experiment is described as follows: Sam68 small-molecule binders, primary screen, biochemical, small-molecule microarray, 635 nm fluorescence (AID 1125).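 Also: score merges 667 nm channel intensity with signal to noise over triplicate slides.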 The conditions noted are these: small-molecule microarray binding, higher = more signal.
For experiment [7], the system named is Chordin-like protein 2 (CHRDL2). The experiment is described as follows: CHRDL2 small-molecule binders, primary screen, biochemical, small-molecule microarray, 635 nm fluorescence (AID 1126).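 Also: printed compound slides probed with Chrdl2 protein at 4 µg/mL for 1 h at 4 C; score merges 667 nm emission intensity with signal to noise over three replicate slides.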 Conditions: small-molecule microarray binding, fluorescence 635 nm; higher = more signal.
Experiment [8] addresses Concanavalin-A (Canavalia ensiformis) (UniProt P02866). The experiment is described as follows: ConA small-molecule binders, primary screen, artefact control for SMM control protein annotation, biochemical, small-molecule microarray, Alexa647 label, 635 nm (AID 1127).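 Also: z combines 667 nm emission intensity with signal-to-noise across three replicate slides.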 Conditions: ConA-A647 binding fluorescence, higher = more signal.

Concanavalin-A (Canavalia ensiformis), sequence (P02866 whole entry, looked up): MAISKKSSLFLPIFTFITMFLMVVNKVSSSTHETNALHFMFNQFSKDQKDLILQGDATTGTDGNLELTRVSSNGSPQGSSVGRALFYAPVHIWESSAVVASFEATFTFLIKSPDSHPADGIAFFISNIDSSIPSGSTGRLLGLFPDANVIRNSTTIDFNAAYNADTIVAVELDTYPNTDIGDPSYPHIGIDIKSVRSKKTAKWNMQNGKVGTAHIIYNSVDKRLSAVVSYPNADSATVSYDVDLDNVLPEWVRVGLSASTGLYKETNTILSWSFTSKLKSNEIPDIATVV

Take `C=CCNC(=O)[C@@H]1[C@H]2C(=O)O[C@H](c3ccccc3)[C@H](c3ccccc3)N2[C@H](c2ccc(OCCO)cc2)[C@@]12C(=O)N(C(=O)OCCOC)c1ccc(C#CC3=CCCCC3)cc12`: the composite z-score with Albumin (Bos taurus) was 0.498; in [2], 0.144; in experiment [3], -0.0832; in experiment [4] it was 0.621; in experiment [5], 0.634; in [6], 0.923. The results for the composite z-score (with Sam68 (KHDRBS1); in experiment [7]; in experiment [8]) were 1.3, 0.606 and 1.15, respectively. Also, in experiment [1], the composite Z-score is 0.223 (inactive).

As for `C=CC[C@@H](OC(=O)Nc1ccc(OC)cc1)c1ccc(OCCO)cc1`, the composite z-score with Albumin (Bos taurus) was 0.384; in experiment [2], -0.46; in experiment [3] it was -0.0911; in experiment [4], 0.709; in experiment [5] it was 0.31; in experiment [6], -0.347. The composite z-score was -0.661 in the experiment on Sam68 (KHDRBS1), -2 in experiment [7] and -1.54 in experiment [8]. In experiment [1], the composite Z-score was 0.166 (inactive).

Regarding `CO[C@H]1O[C@H](CO)[C@@H](OC(=O)Nc2ccccc2-c2ccccc2)[C@H](OC(=O)Nc2ccc3c(c2)OCO3)[C@@H]1OC(=O)Nc1ccc2c(c1)OCO2`, the composite z-score is 0.508 with Albumin (Bos taurus); 0.389 in [2]; -0.0684 in experiment [3]; 0.735 in experiment [4]; 2.47 in experiment [5]; 0.335 in experiment [6]. Also, the figures for the composite z-score (in the experiment with Sam68 (KHDRBS1); in [7]; in experiment [8]) were 1.3, 0.517 and 0.921, respectively. For the same compound, the composite Z-score in [1] is 0.151 (inactive).

As to `C=CC[C@]12N=C(c3ccc(OCCCO)cc3)O[C@H]1c1ccccc1N(C)C2=O`, the composite z-score was 0.0095 with Albumin (Bos taurus); 0.336 in experiment [2]; 0.0424 in [3]; 0.308 in experiment [4]; 2.73 in [5]; 1.14 in [6]. Further, the composite z-score in the experiment on Sam68 (KHDRBS1) was determined as 1.21; in experiment [7], 0.76; in [8], 0.989. The composite Z-score in experiment [1] was 2.56 (inactive).

As to `NCCCCCNC(=O)[C@@H]1C[C@@H]2C(=O)N[C@@H](CCCCN)C(=O)N2[C@@H]1c1cccc(OCCO)c1`, the composite z-score in the experiment with Albumin (Bos taurus) was 0.104; in experiment [2] it was -0.0168; in experiment [3], -0.0637; in experiment [4] it was -0.153; in experiment [5], 0.043; in experiment [6], 1.55. The values for the composite z-score (in the experiment with Sam68 (KHDRBS1); in [7]; in experiment [8]) were 0.668, 1.18 and -0.0079, respectively. For the same compound, the composite Z-score in experiment [1] is 0.416 (inactive).

Turning to `C[n+]1ccc(CCCO)cc1`, the composite z-score is -0.911 with Albumin (Bos taurus); 0.182 in experiment [2]; -0.0211 in experiment [3]; 0.321 in [4]; 2.53 in experiment [5]; 1.6 in experiment [6]. Also, the composite z-score in the experiment on Sam68 (KHDRBS1) is 0.0844; in experiment [7] it was 0.127; in experiment [8], -0.0858. Moreover, the composite Z-score in [1] is 0.165 (inactive).

In the case of `C=CCN1C(=O)[C@@]2(O[C@@H](CCO)[C@H]([Si](C)(C)c3ccc(OC)cc3)[C@H]2C)c2cc(N3C(=O)c4ccccc4Oc4ccccc43)ccc21`, the composite z-score is 0.593 with Albumin (Bos taurus); -0.145 in experiment [2]; -0.133 in experiment [3]; 0.307 in [4]; 1.15 in experiment [5]; 0.478 in experiment [6]. In addition, the composite z-score with Sam68 (KHDRBS1) is 0.522; in experiment [7], -0.0806; in [8] it was 0.854. Further, in experiment [1], the composite Z-score was 0.0553 (inactive).

Turning to `COCCOC(=O)N1C(=O)[C@@]2(c3cc(C#Cc4ccc(OC)cc4)ccc31)[C@H](C(=O)NC[C@H](O)c1ccccc1)[C@H]1C(=O)O[C@H](c3ccccc3)[C@H](c3ccccc3)N1[C@@H]2c1ccc(O)cc1`, the composite z-score with Albumin (Bos taurus) is 0.148; in experiment [2], 0.236; in [3], -0.154; in [4], 0.441; in experiment [5], 1.7; in experiment [6], 1.48. Besides, the composite z-score with Sam68 (KHDRBS1) is 1.29; in experiment [7], 0.806; in [8], 1.16. Moreover, the composite Z-score in experiment [1] was 0.552 (inactive).

Take `CC[C@@H]1[C@H]2C3C(=O)N(CC)C(=O)C3CC(=O)[C@H]2[C@H](c2ccc(C)cc2)N1S(=O)(=O)c1ccc(C)cc1` (stereo not given in full): the composite z-score is 0.779 in the experiment with Albumin (Bos taurus); 0.0271 in experiment [2]; -0.0468 in experiment [3]; 0.512 in experiment [4]; 1.21 in [5]; -0.357 in experiment [6]. The composite z-score in the experiment with Sam68 (KHDRBS1) was 1.33; in [7], -0.49; in experiment [8], 0.914. For the same compound, in [1], the composite Z-score was -0.337 (inactive).

On to `C=CCN1C(=O)[C@@]2(O[C@@H](CCn3cc([C@H](O)c4ccccc4)nn3)[C@H]([Si](C)(C)c3ccc(OC)cc3)[C@H]2C)c2ccccc21`, for which the composite z-score in the experiment with Albumin (Bos taurus) is 0.205; in experiment [2], 0.221; in [3], -0.151; in experiment [4], 0.499; in [5], 0.422; in experiment [6], 0.572. Moreover, the composite z-score in the experiment on Sam68 (KHDRBS1) stood at 1.08; in experiment [7], 0.333; in experiment [8], 1.01. Further, the composite Z-score in experiment [1] was 0.363 (inactive).

For the compound `C=C(C(=O)CC[C@H](OC(C)=O)c1cccc(OCCO)c1)C(C)C`, the composite z-score with Albumin (Bos taurus) is -0.757; in experiment [2], -0.135; in experiment [3] it was -0.148; in experiment [4], -0.382; in experiment [5] it was 0.409; in experiment [6], -0.326. Further, the composite z-score with Sam68 (KHDRBS1) was -0.0177; in [7], -1.23; in experiment [8] it was -1.21. Besides, in [1], the composite Z-score was 0.562 (inactive).

Consider `COc1ccc([Si](C)(C)[C@@H]2[C@@H](CC(=O)N3CCC[C@H]3CO)O[C@]3(C(=O)N(Cc4ccc(N5C(=O)c6cccc7cccc5c67)cc4)c4ccccc43)[C@H]2C)cc1`, for which the composite z-score with Albumin (Bos taurus) is -0.647; in [2], 0.0996; in experiment [3], -0.148; in experiment [4], 0.447; in [5] it was 1.77; in experiment [6] it was 0.323. The composite z-score was 1.29 with Sam68 (KHDRBS1), 1.3 in [7] and 0.892 in experiment [8]. For the same compound, the composite Z-score in experiment [1] was 0.296 (inactive).

On to `CC[C@H]1C2=C3C(CC[C@H]4C(OCc5ccc(F)cc5C(F)(F)F)OC[C@](C)([C@@H]34)N(C(=O)OC(C)(C)C)C2)C2COC(=O)OCC21` (stereo not given in full), for which the composite z-score turned out to be 0.911 with Albumin (Bos taurus); 0.367 in [2]; 0.0755 in experiment [3]; 0.578 in experiment [4]; 2.62 in experiment [5]; 0.494 in [6]. The composite z-score in the experiment on Sam68 (KHDRBS1) was 1.32; in experiment [7], -1.64; in [8], 0.994. Further, in experiment [1], the composite Z-score is 0.572 (inactive).

In the case of `COCCOC(=O)N1C(=O)[C@@]2(c3cc(C#CC4=CCCCC4)ccc31)[C@H](C(=O)N1CCN(c3ncccn3)CC1)[C@H]1C(=O)O[C@H](c3ccccc3)[C@H](c3ccccc3)N1[C@@H]2c1ccc(O)cc1`, the composite z-score with Albumin (Bos taurus) was 0.649; in [2], 0.061; in [3] it was -0.0304; in experiment [4], 0.541; in experiment [5], 1.09; in experiment [6] it was 0.615. Further, the figures for the composite z-score (in the experiment with Sam68 (KHDRBS1); in experiment [7]; in experiment [8]) were 1.29, 0.204 and 1.13, respectively. In addition, in [1], the composite Z-score is 0.215 (inactive).

With `CO[C@H]1O[C@H](CO)[C@@H](OC(=O)Nc2ccc(Oc3ccccc3)cc2)[C@H](OC(=O)Nc2ccccc2-c2ccccc2)[C@@H]1OC(=O)Nc1ccccc1-c1ccccc1`, the composite z-score turned out to be 0.814 with Albumin (Bos taurus); 0.182 in experiment [2]; 0.247 in [3]; 0.482 in experiment [4]; 2.31 in experiment [5]; 1.09 in experiment [6]. The composite z-score is 1.32 in the experiment with Sam68 (KHDRBS1), -0.139 in experiment [7] and 1.14 in experiment [8]. The composite Z-score in experiment [1] was -0.098 (inactive).

Take `COc1cc(CO)cc(I)c1O[C@H]1C=C(C(=O)NCCO)C[C@@H](N(CC2CCCCC2)C(=O)c2ccc(C(F)(F)F)cc2)[C@@H]1O`: the composite z-score is 0.388 with Albumin (Bos taurus); -0.0921 in experiment [2]; -0.147 in experiment [3]; 0.055 in experiment [4]; 0.461 in experiment [5]; 0.621 in experiment [6]. The composite z-score worked out at 1.27 in the experiment on Sam68 (KHDRBS1), 0.398 in experiment [7] and 0.352 in [8]. Also, the composite Z-score in experiment [1] was 0.527 (inactive).
